HCV inh – qHTS Assay for Inhibitors of Hepatitis C Virus (HCV); Huh7.5.1 HCVcc-Cre infection, luciferase reporter, 44 h; Potency, µM (highest dose often 41.8 µM), inactives show top-dose activity change, negative = inhibition, actives largely listed as inhibitors; 340,000 tested, 3.4% active; active means well fitted inhibition curve with a large enough effect; inconclusive means small, poorly fitted or top-dose-only effect, or another doubt; inactive means no such curve, though single readings can be large or run the other way; further: potency means the concentration at half of the fitted maximal effect; on the % scale 0 is the no-effect control and ±100 the full control effect
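Infectious HCV cell culture screen: compound-treated cells (1,000/well, pre-plated 4 h) are infected with HCVcc-Cre at roughly 0.5 moi and grown 44 h. Infection is quantified by luciferase signal after 15 min substrate incubation at room temperature.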
HCMV inh – qHTS Assay for inhibitors of the human cytomegalovirus (HCMV) | HFF cells, HCMV-luciferase reporter, 72 h; stronger effect = lower value | activity change, negative = inhibition, % at 57.5 µM | AID 1259415, 2018 | 410,000 tested, 4.5% active; in the data active means activity change below about -60%; inconclusive means no clear call, values can overlap the other calls; inactive means above about -39%; further: on the % scale 0 is the no-effect control and ±100 the full control effect
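After 16 h attachment at 37C, HFF cells received test compound and HCMV-luciferase (1 PFU/cell); reporter luminescence read 72 h later, data normalized against buffer-only and known inhibitor Salinomycin.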
LASV entry inh – qHTS for Inhibitors of binding or entry into cells for Lassa Virus | Lassa virus pseudotype entry inhibition, cell reporter | Potency, µM (titrated, usually from 37.9 µM), without a hit: at the highest dose activity change, negative = inhibition, usual class: inhibitors | 300,000 tested, 1.2% active; calls by dose curve; tested in HEK293 cells; further: potency means the concentration at half of the fitted maximal effect; on the % scale 0 is the no-effect control and ±100 the full control effect; nearly all actives have a fitted effect of over 50% in size
MARV entry inh – qHTS for inhibitors of binding or entry into cells for Marburg Virus; Marburg virus pseudotyped entry inhibition, cell reporter; 300,000 tested, 1.8% active; Potency, µM (series often up to 37.8 µM), inactives show at the top dose activity change, negative = inhibition, usual class: inhibitors; calls by dose curve; tested in HEK293 cells; further: potency means the concentration at half of the fitted maximal effect; on the % scale 0 is the no-effect control and ±100 the full control effect
SARS PLP yeast – qHTS of Yeast-based Assay for SARS-CoV PLP; S. cerevisiae expressing SARS-CoV PLpro, growth rescue; Potency, µM (series often up to 32.9 µM), without a hit: at the top dose activity, positive = growth rescue, hits mostly activators; 330,000 tested, 0.19% active; AID 485353, 2010; calls by dose curve; further: potency means the concentration at half of the fitted maximal effect; 0% is about no effect; nearly all actives have a fitted effect of over 55% in size
FMDV inh – High Throughput Screening for Foot and Mouth Disease Virus Antivirals | FMDV antiviral cell-based qHTS | Potency, µM (titrated, usually from 57.9 µM), without a hit: top-dose activity change, negative = inhibition, hits mostly inhibitors | 410,000 tested, 1.2% active; calls by dose curve; tested in HEK293T cells; further: read-out not given here; potency means the concentration at half of the fitted maximal effect; on the % scale 0 is the no-effect control and ±100 the full control effect; nearly all actives have a fitted effect of over 45% in size
* = called active by the depositor; [ ] = another dose, or the depositor's remark. Sampled rows, rich in hits. Any-hit rate of the full collection: about 8%.

`COc1ccc(OC)c(CNC(=O)c2ccccc2NC(=O)c2nsc3ccccc23)c1` gave HCMV inh 24, LASV entry inh 1%[46.1 µM] and FMDV inh -23%.
For COc1cc(Nc2cc3c(cn2)cc(-c2cccnc2)n3C)cc(C(F)(F)F)c1 the results were HCMV inh 0.
`CC(C)CO/N=C1\C[C@@H](O)[C@@H](O)[C@@H]2[C@@H]3C(=O)N(C4CCCCC4)C(=O)[C@@H]3CC[C@H]12` gave MARV entry inh -20%[14.2 µM].
Screening Cc1cc(NC(=O)CS(=O)(=O)c2cn(Cc3ccc(F)cc3)c3ccccc23)no1 returned HCV inh inconclusive, HCMV inh -27, MARV entry inh 6%, SARS PLP yeast -9% and FMDV inh inconclusive.
`COc1cc(OC)c(C(=O)Nc2cc(Cl)ccc2-n2cncn2)cc1OC` gave HCV inh 13µM*, HCMV inh 28, LASV entry inh -1%, MARV entry inh -3%[46.1 µM], SARS PLP yeast -1% and FMDV inh -28%.
`Cc1cccc(N2C(=O)c3cccc4c(N)ccc(c34)C2=O)c1` gave HCV inh 10µM*, HCMV inh inconclusive, LASV entry inh inconclusive, MARV entry inh inconclusive, SARS PLP yeast 2% and FMDV inh -1%.
Screening COc1ccccc1-c1nnc(C2CCN(C(=O)c3ccc(C)cc3)CC2)o1 returned HCMV inh 1, LASV entry inh 4%[46.1 µM], MARV entry inh inconclusive and FMDV inh 2%.
Screening Cc1ccc(C2c3[nH]c4ccccc4c3CCN2C(=O)c2ccc(N(C)C)cc2)cc1 (stereo not given) returned HCMV inh 64, LASV entry inh inconclusive and FMDV inh -17%.
`CN(C(=O)COC(=O)Cn1cnc2ccccc21)C1CCCCC1` gave HCV inh 7%, HCMV inh -94*, LASV entry inh 2%, MARV entry inh -3%, SARS PLP yeast 14% and FMDV inh -25%.
For CCCCn1c(O)c(C(CC)=Nc2ccc(OC)cc2OC)c(=O)[nH]c1=O the results were HCV inh inconclusive, HCMV inh -1, LASV entry inh inconclusive, MARV entry inh inconclusive, SARS PLP yeast -7% and FMDV inh 18µM*.
O=S(=O)(CCSc1nc2ccccc2o1)c1nc2ccccc2s1 was read as HCV inh 11µM*, HCMV inh 32, LASV entry inh inconclusive, MARV entry inh inconclusive, SARS PLP yeast -33% and FMDV inh 16µM*.
Screening CCN(CC)S(=O)(=O)c1ccc2c(c1)c(=O)c(C(=O)NCc1ccccc1Cl)cn2C returned HCMV inh -65*, LASV entry inh -25%[46.1 µM], MARV entry inh inconclusive and FMDV inh -12%.
OCCC1CN(CC#Cc2ccccc2)CCN1C1CCCC1 (stereo not given) was read as HCV inh -4%, HCMV inh -37, LASV entry inh -22%[46.1 µM], MARV entry inh 1%[46.1 µM], SARS PLP yeast 0% and FMDV inh -13%.
`N#Cc1ccccc1NC(=O)CSc1ccc([N+](=O)[O-])cn1` gave HCV inh 5%, HCMV inh -66*, LASV entry inh 4%[46.1 µM], MARV entry inh 8%[46.1 µM], SARS PLP yeast 1% and FMDV inh -3%.
For Cc1c(Cl)cccc1-n1ncc(C(=O)N2CCOCC2)c1C1CCN(C(=O)OC(C)(C)C)CC1 the results were HCMV inh 9, LASV entry inh -24%[46.1 µM] and FMDV inh -13%.
For O=C(NCc1cccnc1)/C(=C/c1ccc(-c2cccc(Cl)c2)o1)S(=O)(=O)c1ccccc1 the results were HCV inh 28%, HCMV inh -5, LASV entry inh 12%, MARV entry inh inconclusive, SARS PLP yeast 2% and FMDV inh inconclusive.
COc1cccc(F)c1C(C[N+](=O)[O-])c1c(N)n(C)c(=O)n(C)c1=O (stereo not given) was read as HCV inh 7.9µM*, HCMV inh -100*, SARS PLP yeast -21% and FMDV inh 32µM*.
Screening CC(C)(C)c1ccc(C(=O)CC(=O)c2cc(Cl)ccc2O)cc1 returned HCV inh 11µM*, HCMV inh -83*, LASV entry inh inconclusive, MARV entry inh -66%, SARS PLP yeast 0% and FMDV inh 7%.
Screening O=C(Nc1nnc(N2CCCCCC2)s1)Nc1ccccc1C(F)(F)F returned HCMV inh 148, MARV entry inh 0%[46.1 µM] and FMDV inh 28%.
CCc1ccc(-c2nc(CSCC(=O)NCc3ccc(C)cc3)c(C)o2)cc1 was read as HCMV inh -39, LASV entry inh 11%[46.1 µM], MARV entry inh 10%[46.1 µM] and FMDV inh -11%.
For CS(=O)(=O)c1ccc(Cl)c(NC(=O)COC(=O)CNC(=O)c2ccccc2)c1 the results were HCV inh 2%, HCMV inh 4, LASV entry inh 14%, MARV entry inh inconclusive, SARS PLP yeast 3% and FMDV inh 5%.
C=Cc1ccc(Cn2ccn(-c3ccc(F)c(F)c3)c(=O)c2=O)cc1 was read as HCMV inh -20, LASV entry inh inconclusive and FMDV inh -11%.
Screening CCOC(=O)c1ccc(N=c2scc(C)n2CC)cc1 returned HCV inh 14%, HCMV inh -37, LASV entry inh inconclusive, MARV entry inh 5.6µM*, SARS PLP yeast -2% and FMDV inh -1%.
FC(F)(F)c1ccccc1-c1ccc2ncnc(NCc3cccnc3)c2c1 was read as FMDV inh -23%.
`COC(=O)CNc1nc(-c2ccncc2)nc2ccccc12` gave HCV inh -32%, HCMV inh 123, LASV entry inh inconclusive, MARV entry inh -28%, SARS PLP yeast -23% and FMDV inh -22%.
Screening COc1ccc(/C=C(/NC(=O)c2ccco2)C(=O)N2CCc3ccccc32)cc1OC returned HCV inh 5%, HCMV inh 56, LASV entry inh 7.9µM*, MARV entry inh -6%[46.1 µM], SARS PLP yeast -1% and FMDV inh -8%.
`O=C1CC(c2ccc3c(c2)OCCO3)Oc2ccc([N+](=O)[O-])cc21` (stereo not given) gave HCV inh -4%, HCMV inh -77*, SARS PLP yeast 0% and FMDV inh inconclusive.
O=c1c2c3nc4ccccc4nc3n(/N=C/c3ccccn3)c2ncn1-c1ccccc1 was read as HCV inh -85%, HCMV inh -27, LASV entry inh inconclusive, MARV entry inh 5.6µM*, SARS PLP yeast 1% and FMDV inh inconclusive.
COC(=O)Cc1ccc(NC(=S)N2CCN(c3cccc(O)c3)CC2)cc1 was read as HCV inh inconclusive, HCMV inh -64*, LASV entry inh -12%, MARV entry inh -27%, SARS PLP yeast 2% and FMDV inh inconclusive.
